Experimental data: PubChem BioAssay (Tox21)
Records with an inconclusive call do not appear. Calls of active or inactive are those of the source. Unless noted, calls come from the whole dose curve; as a rule, active = well fitted curve in the direction sought with a large enough effect in the repeat runs; inconclusive = weak or mixed curves; inactive = no such curve, though single readings can be large; an effect the other way counts as inactive or inconclusive.

Columns and labels:
[1] = qHTS assay to identify small molecule antagonists of the estrogen receptor alpha (ER-alpha) signaling pathway using the BG1 cell line in the presence of 0.1 nM 17-beta-estradiol - cell viability counter screen (AID 1259241); note: nearly all actives have a fitted effect of over 40% in size; note: potency is the fitted concentration of half-maximal effect
Outline: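 Live-cell protease activity (CellTiter-Fluor fluorescence, 30 min) was read in the same wells after VM7Luc4E2 cells had been exposed to compounds with 0.1 nM 17beta-estradiol for 22 hr at 37C.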

[2] = qHTS assay to identify small molecule HDAC inhibitors (AID 1259364);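 note: wild-type HCT-116 cells with endogenous class I/II HDAC activity; top concentration of the series differs between compounds; nearly all actives have a fitted effect of over 45% in size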
Outline: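 HCT-116 wt cells, 1,500/well, overnight attach. Compounds (DMSO) 2 h, 37 °C. HDAC-Glo I/II, 30 min RT. Luminescence.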

[3] = qHTS assay to identify small molecule HDAC inhibitors - cell viability counter screen (AID 1259365); note: series mostly up to about 92 µM; nearly all actives have a fitted effect of over 50% in size
Outline: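 HCT-116 (wild type), 1,500 cells/well, overnight 37C/5% CO2; compound in DMSO 2hr; CellTiter-Glo 30min RT; luminescence read.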

[4] = qHTS assay to identify small molecule agonists of the sonic hedgehog signaling (Shh) pathway - cell viability counter screen (AID 1259366); note: nearly all actives have a fitted effect of over 50% in size; note: potency is the fitted concentration of half-maximal effect
Outline: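 CellTiter-Fluor fluorescence read-out, 1 hr at 37C, added after 23hr compound exposure. Cells: 3T3 Gli1-Luc, an NIH/3T3 clone with stably integrated Gli1-Luc reporter, plated 4hr before compound.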

[5] = qHTS assay to identify small molecule antagonists of the sonic hedgehog signaling (Shh) pathway - cell viability counter screen (AID 1259367); note: nearly all actives have a fitted effect of over 55% in size; note: potency is the fitted concentration of half-maximal effect
Outline: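 Conditioned medium drove Shh signaling in 3T3 Gli1-Luc cells exposed to compounds at 37C and 5% CO2. Viability was determined from CellTiter-Fluor fluorescence, with reagent incubated 1 hr after 23 hr of treatment.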

[6] = qHTS assay to identify small molecule agonists of the sonic hedgehog signaling (Shh) pathway (AID 1259368; calls by dose curve;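 note: NIH/3T3-derived 3T3Gli1-Luc cells carrying a stable Gli1-driven firefly luciferase reporter; series mostly up to about 92 µM; nearly all actives have a fitted effect of over 15% in size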)
Outline: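 Following a 24 hr incubation with DMSO-dissolved compounds at 37 C, 5% CO2, Gli1-Luc NIH/3T3-derived cells received luciferase reagent for 30 min at room temperature prior to luminescence measurement.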

[7] = qHTS assay to identify small molecule agonists of the androgen receptor (AR) signaling pathway in the presence of an antagonist - cell viability counter screen (AID 1259379); note: nearly all actives have a fitted effect of over 25% in size; note: potency is the fitted concentration of half-maximal effect
Outline: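 Each compound was tested at 15 concentrations on MDA-kb2 cells in the presence of 3.0uM nilutamide. Viability was measured by CellTiter-Fluor fluorescence after a 16 hr incubation at 37C in a CO2-free atmosphere.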

[8] = qHTS assay to identify small molecule agonists of the estrogen receptor beta (ER-beta) signaling pathway - cell viability counter screen (AID 1259380); note: nearly all actives have a fitted effect of over 30% in size; note: potency is the fitted concentration of half-maximal effect
Outline: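 Compounds dissolved in DMSO were pin-transferred onto ER-beta-UAS-bla HEK293T cells that had settled 6 hr, and exposure ran 16 hr at 37C. Following the reporter read, CellTiter-Glo luminescence after 30 min at room temperature indicated cytotoxicity.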

[9] = qHTS assay to identify small molecule antagonists of the estrogen receptor beta (ER-beta) signaling pathway - cell viability counter screen (AID 1259382); note: nearly all actives have a fitted effect of over 55% in size; note: potency is the fitted concentration of half-maximal effect
Outline: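 CellTiter-Glo ATP luminescence measured after the LiveBLAzer read in the same wells; ER-beta-UAS-bla HEK293T cells, 16 hr compound treatment with 1nM 17-beta-estradiol agonist at 37C, 5% CO2.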

[10] = qHTS assay to identify small molecule agonists or antagonists of the thyroid stimulating hormone receptor (TSHR) signaling pathway - wild type cell line counter screen (AID 1259384; calls by dose curve)
Outline: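 Wild-type HEK293 cells were plated 18 h at 37 C/5% CO2, pin-dosed with compound plus Ro20-1724 medium, held 30 min at room temperature, then given cAMP-d2 and anti-cAMP-cryptate; fluorescence was read after 1 h. Fifteen concentrations, triplicate.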

[11] = qHTS assay to identify small molecule phospholipidosis (PLD) inducers (AID 1259344; active = well fitted curve in the direction sought with a large enough effect; an effect the other way counts as inactive or inconclusive)
Outline: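 After 4 h attachment on collagen I, HepG2 cells were dosed with compound alongside LipidTOX Red, kept 24 h at 37 C, fixed, and imaged for lamellar phospholipid pits.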

[12] = qHTS assay to identify small molecule antagonists of the sonic hedgehog signaling (Shh) pathway (AID 1259369; calls by dose curve; note: nearly all actives have a fitted effect of over 45% in size; note: potency is the fitted concentration of half-maximal effect)
Outline: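 Read-out is luminescence from a firefly luciferase gene controlled by the Gli1 response element, in 3T3Gli1-Luc cells pre-incubated 4hr then exposed to compounds and conditioned medium for 24hr.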

[13] = biological target: Estrogen receptor beta (Homo sapiens) (UniProt Q92731); assay: qHTS assay to identify small molecule agonists of the estrogen receptor beta (ER-beta) signaling pathway (AID 1259377; active = well fitted activation curve with a large enough effect in the signal ratio in the repeat runs, not every such curve was filed as active; the % refers to the signal ratio)
Chain of Estrogen receptor beta (Homo sapiens) (Q92731 whole entry, looked up): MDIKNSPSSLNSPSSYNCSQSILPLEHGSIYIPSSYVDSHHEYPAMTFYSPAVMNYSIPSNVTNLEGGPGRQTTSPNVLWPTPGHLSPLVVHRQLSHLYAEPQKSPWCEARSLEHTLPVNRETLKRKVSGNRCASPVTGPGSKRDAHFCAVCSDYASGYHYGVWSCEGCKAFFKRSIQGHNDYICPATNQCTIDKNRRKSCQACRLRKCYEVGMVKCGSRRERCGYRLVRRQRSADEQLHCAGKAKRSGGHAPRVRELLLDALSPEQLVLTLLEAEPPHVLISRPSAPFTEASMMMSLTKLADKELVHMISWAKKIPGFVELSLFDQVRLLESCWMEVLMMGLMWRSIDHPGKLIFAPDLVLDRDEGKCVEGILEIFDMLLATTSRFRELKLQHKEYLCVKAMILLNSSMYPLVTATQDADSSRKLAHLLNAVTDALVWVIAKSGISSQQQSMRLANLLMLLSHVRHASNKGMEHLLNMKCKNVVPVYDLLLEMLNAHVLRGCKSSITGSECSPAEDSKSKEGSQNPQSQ
Outline: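 Beta-lactamase reporter readout: fluorescence of LiveBLAzer B/G FRET substrate after 2 h at room temperature, following 16 h compound treatment of ER-beta-UAS-bla HEK293T cells at 37C in 2% charcoal-stripped FBS medium.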

[14] = biological target: Thyrotropin receptor (Homo sapiens) (UniProt P16473); assay: qHTS assay to identify small molecule antagonists of the thyroid stimulating hormone receptor (TSHR) signaling pathway (AID 1259385; calls by dose curve; note: nearly all actives have a fitted effect of over 20% in size)
Chain of Thyrotropin receptor (Homo sapiens) (P16473 whole entry, looked up): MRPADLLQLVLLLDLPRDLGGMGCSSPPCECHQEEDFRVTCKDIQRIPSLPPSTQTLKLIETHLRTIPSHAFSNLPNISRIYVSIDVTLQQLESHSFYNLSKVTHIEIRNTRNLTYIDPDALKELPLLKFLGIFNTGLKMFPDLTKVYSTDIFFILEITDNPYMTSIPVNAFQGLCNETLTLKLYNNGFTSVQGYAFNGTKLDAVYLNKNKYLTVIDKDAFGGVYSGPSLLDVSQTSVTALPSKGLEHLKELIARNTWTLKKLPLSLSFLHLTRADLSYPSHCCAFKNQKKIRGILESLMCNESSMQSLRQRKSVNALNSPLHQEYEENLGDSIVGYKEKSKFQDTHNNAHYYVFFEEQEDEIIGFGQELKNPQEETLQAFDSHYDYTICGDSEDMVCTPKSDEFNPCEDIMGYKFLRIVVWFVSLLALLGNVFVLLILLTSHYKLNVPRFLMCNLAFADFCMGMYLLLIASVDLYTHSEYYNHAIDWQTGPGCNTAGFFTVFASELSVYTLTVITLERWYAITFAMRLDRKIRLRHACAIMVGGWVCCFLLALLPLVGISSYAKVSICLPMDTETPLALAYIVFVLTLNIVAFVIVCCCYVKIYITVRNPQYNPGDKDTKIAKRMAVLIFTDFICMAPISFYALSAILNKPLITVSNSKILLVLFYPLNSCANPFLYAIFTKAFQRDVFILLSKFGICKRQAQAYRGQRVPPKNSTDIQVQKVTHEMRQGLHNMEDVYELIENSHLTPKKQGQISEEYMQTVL
Outline: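 TSHR-HEK293 cells were plated and held 18 h at 37C/5% CO2, then given compound plus Ro20-1724 and stimulated with TSH at 1.5 ng/mL final. After 30 min at room temperature, cAMP was detected with cAMP-d2/anti-cAMP-cryptate (1 h) by fluorescence.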

[15] = biological target: Estrogen receptor beta (Homo sapiens) (UniProt Q92731); assay: qHTS assay to identify small molecule antagonists of the estrogen receptor beta (ER-beta) signaling pathway (AID 1259378; active = well fitted inhibition curve with a large enough effect in the signal ratio in the repeat runs, not every such curve was filed as active; the % refers to the signal ratio; note: potency is the fitted concentration of half-maximal effect)
Outline: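 ER-beta-UAS-bla HEK293T (GripTite) cells in 2% charcoal-stripped FBS medium were preincubated 6 hr at 37C, dosed with compound, then stimulated with 1 nM E2 (final) for 16 hr; beta-lactamase reporter read by B/G FRET fluorescence after 2 hr substrate loading.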

[16] = biological target: Androgen receptor (Homo sapiens) (UniProt P10275); assay: qHTS assay to identify small molecule agonists of the androgen receptor (AR) signaling pathway in the presence of an antagonist (AID 1259381; calls by dose curve; note: nearly all actives have a fitted effect of over 15% in size)
Chain of Androgen receptor (Homo sapiens) (P10275 whole entry, looked up): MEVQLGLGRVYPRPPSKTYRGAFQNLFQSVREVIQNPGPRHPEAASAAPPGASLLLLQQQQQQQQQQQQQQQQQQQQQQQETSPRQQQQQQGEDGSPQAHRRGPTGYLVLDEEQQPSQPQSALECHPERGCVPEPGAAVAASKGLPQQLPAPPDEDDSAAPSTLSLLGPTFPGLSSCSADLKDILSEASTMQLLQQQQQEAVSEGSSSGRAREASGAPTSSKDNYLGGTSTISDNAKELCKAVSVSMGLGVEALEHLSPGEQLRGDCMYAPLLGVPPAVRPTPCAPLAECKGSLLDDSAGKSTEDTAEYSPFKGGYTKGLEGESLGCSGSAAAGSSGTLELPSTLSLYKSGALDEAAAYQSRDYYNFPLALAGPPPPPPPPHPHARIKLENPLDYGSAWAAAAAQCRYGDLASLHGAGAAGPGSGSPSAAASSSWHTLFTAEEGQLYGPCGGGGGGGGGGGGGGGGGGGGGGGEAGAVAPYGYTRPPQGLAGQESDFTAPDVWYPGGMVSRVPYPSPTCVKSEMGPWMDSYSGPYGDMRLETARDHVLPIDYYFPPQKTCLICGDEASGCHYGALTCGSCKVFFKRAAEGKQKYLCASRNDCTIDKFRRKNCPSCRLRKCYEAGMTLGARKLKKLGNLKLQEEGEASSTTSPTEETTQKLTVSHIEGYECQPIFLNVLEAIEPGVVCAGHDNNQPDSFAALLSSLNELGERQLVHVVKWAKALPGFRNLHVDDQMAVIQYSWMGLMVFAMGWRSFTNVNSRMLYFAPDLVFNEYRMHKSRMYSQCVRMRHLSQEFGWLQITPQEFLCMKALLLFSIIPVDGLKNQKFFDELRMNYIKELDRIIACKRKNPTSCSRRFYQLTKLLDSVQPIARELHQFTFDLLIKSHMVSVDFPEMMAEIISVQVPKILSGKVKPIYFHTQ
Outline: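 Plated MDA-kb2 cells (3,000/well) were pre-incubated 5hr, given nilutamide (3.0uM final) or buffer, then dosed with compounds in DMSO at 15 concentrations. Luciferase activity was quantified by luminescence after 16hr at 37C.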

[17] = biological target: Estrogen receptor (Homo sapiens) (UniProt P03372); assay: qHTS assay to identify small molecule agonists of the estrogen receptor alpha (ER-alpha) signaling pathway in the presence of an antagonist (AID 1259383; calls by dose curve; note: top concentration of the series differs between compounds; nearly all actives have a fitted effect of over 15% in size)
Chain of Estrogen receptor (Homo sapiens) (P03372 whole entry, looked up): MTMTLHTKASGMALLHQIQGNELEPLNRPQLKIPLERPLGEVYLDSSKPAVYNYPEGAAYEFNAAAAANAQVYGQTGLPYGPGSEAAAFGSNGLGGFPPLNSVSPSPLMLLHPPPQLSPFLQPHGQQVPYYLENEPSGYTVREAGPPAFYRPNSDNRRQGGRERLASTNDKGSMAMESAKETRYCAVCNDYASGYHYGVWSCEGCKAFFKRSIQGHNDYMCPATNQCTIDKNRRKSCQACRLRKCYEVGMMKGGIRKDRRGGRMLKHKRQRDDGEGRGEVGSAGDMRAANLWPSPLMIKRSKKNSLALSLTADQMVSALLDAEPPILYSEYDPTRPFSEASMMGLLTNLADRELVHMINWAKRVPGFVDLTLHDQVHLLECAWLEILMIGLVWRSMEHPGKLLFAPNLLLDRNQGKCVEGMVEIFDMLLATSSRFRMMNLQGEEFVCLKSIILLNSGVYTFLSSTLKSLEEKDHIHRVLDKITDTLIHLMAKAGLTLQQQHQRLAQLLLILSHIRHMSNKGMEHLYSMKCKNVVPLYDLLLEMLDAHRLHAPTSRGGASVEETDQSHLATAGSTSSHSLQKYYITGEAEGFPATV
Outline: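 Luminescent ERE-luciferase reporter, VM7Luc4E2 cells (endogenous ER-alpha); 10.0nM ICI-182,780 final; 15-point compound titration; 22hr at 37C; ONE-Glo, 30min RT.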

[18] = biological target: Estrogen receptor (Homo sapiens) (UniProt P03372); assay: qHTS assay to identify small molecule antagonists of the estrogen receptor alpha (ER-alpha) signaling pathway using the BG1 cell line in the presence of 0.1 nM 17-beta-estradiol (AID 1259244); note: potency is the fitted concentration of half-maximal effect; nearly all actives have a fitted effect of over 50% in size
Outline: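 Luciferase signal from VM7Luc4E2 ERE-reporter cells, co-dosed with test compound and 0.1 nM final 17beta-estradiol for 22 h, read with ONE-Glo.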

Measured: Potency

CCN(C(=O)c1cc(C)cc(OC[C@H](C)Nc2ccncc2)c1)C(C)C
inactive: [1] | [2] | [3] | [4] | [5] | [6] | [7] | [8] | [9] | [10]

COc1cc(/C=C/C(=O)O[C@H]2CC[C@]34C[C@]35CC[C@]3(C)[C@@H]([C@H](C)CCC=C(C)C)CC[C@@]3(C)[C@@H]5CC[C@H]4C2(C)C)ccc1O
not listed: [10] | [13] | [14] | [15] | [16] | [17] | [18]
inactive: all other assays above

CC(C)(C)c1ccc(C(=O)O)cc1
not listed: [9] | [11] | [15] | [16] | [17] | [18]
inactive: all other assays above

CCCCCCCC/C=C/CCCCCCCC1=NCCN1CCO
active: [12] 54.5 µM | [15] 54.5 µM | [7] 61.1 µM | [8] 27.3 µM | [9] 54.5 µM
inactive: [1] | [2] | [3] | [6] | [16]

Nc1ccc2cc(S(=O)(=O)O)cc(O)c2c1N=Nc1ccccc1C(F)(F)F
inactive: [2] | [3] | [6] | [12] | [13] | [15] | [8] | [9]
active: [1] 30.6 µM | [7] 30.6 µM

C=CC(=O)OCCn1c(=O)n(CCOC(=O)C=C)c(=O)n(CCOC(=O)C=C)c1=O
inactive: [2] | [6] | [10] | [14]
active: [1] 48.6 µM | [4] 10.9 µM | [5] 21.7 µM | [12] 5.45 µM | [7] 21.7 µM

NC(=O)CC[C@@H]1NC(=O)[C@H](Cc2ccccc2)NC(=O)[C@H](Cc2ccc(O)cc2)NC(=O)CCSSC[C@@H](C(=O)N2CCC[C@H]2C(=O)N[C@@H](CCCN=C(N)N)C(=O)NCC(N)=O)NC(=O)[C@H](CC(N)=O)NC1=O
not listed: [9] | [12] | [13] | [15] | [16] | [17] | [18]
inactive: all other assays above

CCOc1nc2cccc(C(=O)OC(C)OC(=O)OC3CCCCC3)c2n1Cc1ccc(-c2ccccc2-c2nn[nH]n2)cc1 (configuration not stated)
inactive: [1] | [2] | [6] | [13] | [17] | [10] | [14]
active: [12] 21.7 µM | [8] 13.7 µM

O=C(Oc1cccc2cccnc12)c1ccccc1
inactive: [1] | [11] | [3] | [6] | [12] | [13] | [17] | [10] | [14]
active: [4] 1.5 µM | [8] 10.6 µM

COc1cccc(N)c1
inactive: [1] | [3] | [4] | [5] | [6] | [12] | [7] | [10]

O=c1[nH]sc2ccccc12
inactive: [3] | [6] | [13] | [10]
active: [1] 61.1 µM | [18] 54.5 µM | [4] 13.7 µM | [5] 17.2 µM | [12] 0.969 µM | [8] 19.3 µM | [9] 27.3 µM

CC1=C(C(=O)OC(C)C)C(c2cccc([N+](=O)[O-])c2)C(C(=O)OC2CN(C(c3ccccc3)c3ccccc3)C2)=C(N)N1 (configuration not stated)
inactive: [1] | [11] | [3] | [6] | [10] | [14]
active: [4] 23.7 µM | [5] 26.6 µM | [12] 29.8 µM | [15] 16.8 µM | [8] 29.8 µM

COc1ccc(CN2CCN(C(c3ccc(F)cc3)c3ccc(F)cc3)CC2)c(OC)c1OC
active: [12] 29.8 µM | [7] 26.6 µM | [8] 11.9 µM | [9] 10.6 µM
inactive: [1] | [2] | [3] | [6] | [10]

O=[N+]([O-])c1cc([N+](=O)[O-])c2ccc(S(=O)(=O)O)cc2c1O
inactive: [3] | [8]
active: [1] 27.1 µM | [4] 13.6 µM | [7] 21.6 µM
